PubChem BioAssay (EPA / NIEHS)
Calls of active or inactive are those of the source. How the source made its calls: active means hit-call score of the fitted dose curve at least 0.9, where 1 is the maximum; inactive means score below 0.9.

Key:
[1] = ATG_GRE_CIS: Attagene CIS-FACTORIAL HepG2 Assay for human Glucocorticoid Response Elements (GRE) (AID 2282947); conditions: HepG2 GRE cis-reporter, Attagene multiplex mRNA; actives raise or lower the signal
Outline: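 Following 24 h chemical exposure of transiently transfected HepG2 cells, total RNA was reverse-transcribed and reporter cDNA amplified, fluorescently labelled and sized by capillary electrophoresis. Signal gain or loss was fitted relative to DMSO vehicle.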

[2] = ATG_ISRE_CIS: Attagene CIS-FACTORIAL HepG2 Assay for human Interferon Regulatory Factor 1 (IRF1) binding to an Interferon-Stimulated Response Element (ISRE) (AID 2282948); conditions: HepG2 ISRE cis-reporter (Attagene), mRNA transcription readout; actives raise or lower the signal
Outline: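 Quantitation relies on labelled RT-PCR fragments separated by capillary electrophoresis. Human HepG2 cells bearing cis-promoter reporter constructs were treated 24 h; DMSO served as baseline for bidirectional fitting.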

[3] = ATG_M_32_CIS: Attagene CIS-FACTORIAL HepG2 Assay for M32 Transcription Factor (Internal Marker) (AID 2282949); conditions: HepG2 Attagene cis-factorial M32 reporter, mRNA; actives raise or lower the signal;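 further: background control marker of the multiplexed CIS panel rather than a real target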
Outline: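 HepG2 cells transiently transfected with multiplexed cis-regulated reporter units, dosed 24 h. Reporter mRNA quantified by RT-PCR, 6-FAM labelling, HpaI digestion and capillary electrophoresis; bidirectional fit vs DMSO.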

[4] = ATG_M_06_CIS: Attagene CIS-FACTORIAL HepG2 Assay for M06 Transcription Factor (Internal Marker) (AID 2282950); conditions: HepG2 Attagene CIS-FACTORIAL M06 internal marker reporter; actives raise or lower the signal
Outline: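 Steps: transfect HepG2 with multiplexed cis-element reporter constructs; dose chemical 24 h; extract RNA with DNase treatment; reverse-transcribe, PCR-amplify, 6-FAM label, HpaI digest; separate fragments by capillary electrophoresis. Activity fitted both directions versus DMSO.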

[5] = target: Hypoxia-inducible factor 1-alpha (Homo sapiens) (UniProt Q16665); assay: ATG_HIF1a_CIS: Attagene CIS-FACTORIAL HepG2 Assay for human Hypoxia Inducible Factor 1 (HIF1A) (AID 2282951); conditions: HepG2 Attagene cis-factorial HIF1a reporter transcription; actives raise or lower the signal
Outline: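 Activity is fitted in both directions relative to DMSO. Reporter transcripts are read by RT-PCR, fluorescent primer extension and capillary electrophoresis after 24 h chemical treatment. The cells are HepG2 carrying transiently transfected cis-element-driven reporter units responding to endogenous factors.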

[6] = target: Hepatocyte nuclear factor 6 (Homo sapiens) (UniProt Q9UBC0); assay: ATG_HNF6_CIS: Attagene CIS-FACTORIAL HepG2 Assay for human Hepatocyte Nuclear Factor 6 (HNF6) (AID 2282952); conditions: HepG2 Attagene cis-factorial HNF6 reporter transcription; actives raise or lower the signal
Outline: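 HepG2, transient MRTU transfection (cis promoters); 24 h chemical exposure; total RNA → oligo(dT) RT → PCR → 6-FAM labelling → HpaI cut → CE; bidirectional fit vs DMSO.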

[7] = target: Heat shock factor protein 1 (Homo sapiens) (UniProt Q00613); assay: ATG_HSE_CIS: Attagene CIS-FACTORIAL HepG2 Assay for human Heat Shock Transcription Factor 1 (HSE) (AID 2282953); conditions: HepG2 HSE cis-reporter, Attagene RNA transcription; actives raise or lower the signal
Outline: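 Cells were transfected with cis-element-driven reporter constructs, dosed for 24 h, then total RNA was reverse-transcribed and reporter cDNA amplified, FAM-labelled and digested with HpaI. Fragments were resolved by capillary electrophoresis; gain or loss was fitted against DMSO.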

[8] = ATG_MRE_CIS: Attagene CIS-FACTORIAL HepG2 Assay for human Metal Responsive Element (MRE) (AID 2282954); conditions: HepG2 MRE cis-reporter transcription, Attagene multiplex; actives raise or lower the signal
Outline: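 Step one: transfect HepG2 with cis-regulated reporter units. Step two: dose 24 h. Step three: isolate RNA, RT-PCR, 6-FAM label, HpaI digest, capillary electrophoresis. Fit bidirectionally to DMSO.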

[9] = ATG_PBREM_CIS: Attagene CIS-FACTORIAL HepG2 Assay for human Phenobarbital-responsive Enhancer Module (PBREM) (AID 2282955); conditions: HepG2 PBREM cis-reporter, Attagene multiplexed transcription; actives raise or lower the signal
Outline: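 Endogenous transcription factor activity was read from reporter transcripts in transiently transfected human HepG2 liver cells after 24 h dosing. RT-PCR products were fluorescently labelled, HpaI-cut and sized by capillary electrophoresis; activity fitted bidirectionally against DMSO baseline.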

Measured: AC50

Sequence of Hypoxia-inducible factor 1-alpha (Homo sapiens) (Q16665 whole entry, looked up): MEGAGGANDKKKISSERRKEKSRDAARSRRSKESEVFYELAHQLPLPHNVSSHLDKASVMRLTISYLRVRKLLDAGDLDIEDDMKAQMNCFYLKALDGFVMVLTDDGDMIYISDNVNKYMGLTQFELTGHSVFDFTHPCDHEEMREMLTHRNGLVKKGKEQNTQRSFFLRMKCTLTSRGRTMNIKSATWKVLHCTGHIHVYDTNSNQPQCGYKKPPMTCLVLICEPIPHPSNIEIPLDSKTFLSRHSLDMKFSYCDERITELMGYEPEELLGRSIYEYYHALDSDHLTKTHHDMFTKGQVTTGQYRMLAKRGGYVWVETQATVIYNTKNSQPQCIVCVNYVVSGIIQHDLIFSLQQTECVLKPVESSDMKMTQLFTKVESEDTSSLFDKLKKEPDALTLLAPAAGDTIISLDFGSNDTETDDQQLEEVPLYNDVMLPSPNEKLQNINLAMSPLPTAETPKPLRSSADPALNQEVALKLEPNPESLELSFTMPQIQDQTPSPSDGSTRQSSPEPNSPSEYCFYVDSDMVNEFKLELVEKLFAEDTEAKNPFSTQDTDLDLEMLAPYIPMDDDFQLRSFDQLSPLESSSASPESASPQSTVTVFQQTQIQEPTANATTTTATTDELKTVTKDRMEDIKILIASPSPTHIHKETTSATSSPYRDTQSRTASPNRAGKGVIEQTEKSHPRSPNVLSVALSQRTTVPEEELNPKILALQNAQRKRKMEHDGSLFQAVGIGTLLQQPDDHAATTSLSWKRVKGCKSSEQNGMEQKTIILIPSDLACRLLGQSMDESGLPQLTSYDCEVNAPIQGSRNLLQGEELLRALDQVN
Sequence of Hepatocyte nuclear factor 6 (Homo sapiens) (Q9UBC0 whole entry, looked up): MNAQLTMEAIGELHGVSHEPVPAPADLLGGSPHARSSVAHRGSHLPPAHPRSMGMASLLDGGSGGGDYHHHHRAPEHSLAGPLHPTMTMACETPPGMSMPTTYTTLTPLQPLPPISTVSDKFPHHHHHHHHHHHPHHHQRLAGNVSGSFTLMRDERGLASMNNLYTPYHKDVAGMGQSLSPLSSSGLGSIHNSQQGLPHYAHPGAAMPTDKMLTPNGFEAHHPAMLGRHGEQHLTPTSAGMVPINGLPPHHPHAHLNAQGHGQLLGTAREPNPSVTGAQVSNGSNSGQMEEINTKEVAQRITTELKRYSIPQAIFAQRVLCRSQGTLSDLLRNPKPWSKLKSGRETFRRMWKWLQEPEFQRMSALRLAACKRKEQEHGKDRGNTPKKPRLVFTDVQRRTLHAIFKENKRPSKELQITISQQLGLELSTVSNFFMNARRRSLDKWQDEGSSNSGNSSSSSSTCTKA
Sequence of Heat shock factor protein 1 (Homo sapiens) (Q00613 whole entry, looked up, the tested form may be a part): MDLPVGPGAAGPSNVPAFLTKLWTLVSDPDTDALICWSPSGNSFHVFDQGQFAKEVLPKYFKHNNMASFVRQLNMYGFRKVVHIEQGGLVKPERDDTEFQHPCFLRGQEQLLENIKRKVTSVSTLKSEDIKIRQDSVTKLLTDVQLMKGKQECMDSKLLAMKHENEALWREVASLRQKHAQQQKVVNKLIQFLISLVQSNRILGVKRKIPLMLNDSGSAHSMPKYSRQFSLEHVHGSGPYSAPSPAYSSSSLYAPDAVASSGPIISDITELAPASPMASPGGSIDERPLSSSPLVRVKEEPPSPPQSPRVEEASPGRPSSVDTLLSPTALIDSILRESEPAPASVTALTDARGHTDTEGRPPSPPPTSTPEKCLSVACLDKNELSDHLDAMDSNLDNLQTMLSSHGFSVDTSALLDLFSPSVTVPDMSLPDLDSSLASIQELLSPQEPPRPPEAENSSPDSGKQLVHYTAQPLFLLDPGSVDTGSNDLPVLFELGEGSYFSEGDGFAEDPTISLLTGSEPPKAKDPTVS

CCCCCC(C)O (stereo not drawn)
inactive: all assays above

CNC(=S)N(C)C
inactive: all assays above

O=C(c1ccccc1)C1CCC1
inactive: all assays above

CN1C(=O)N(C)C(O)C1O (stereo not drawn)
not listed: [7]
inactive: all other assays above

O=S(=O)(O)c1ccc2cc(O)c(S(=O)(=O)O)cc2c1
active: [2] 160 µM | [5] 171 µM | [8] 169 µM
inactive: all other assays above

CC1(C)O[C@@H]2C[C@H]3[C@@H]4C[C@H](F)C5=CC(=O)CC[C@]5(C)[C@H]4[C@@H](O)C[C@]3(C)[C@]2(C(=O)CO)O1
active: [1] 82.3 nM
not listed: [6] | [9]
inactive: all other assays above

O=C(Oc1ccccc1)c1ccc2ccccc2c1O
active: [5] 34.6 µM | [7] 66.2 µM | [8] 57.2 µM | [9] 24.8 µM
inactive: all other assays above

COCCOCCOCCOCCOC
not listed: [7] | [9]
inactive: all other assays above

OCCNCc1ccccc1
inactive: all assays above

[Cl][Nd]([Cl])[Cl]
inactive: all assays above

C=C(C)c1cccc(C(C)(C)N=C=O)c1
inactive: all assays above

CC(C)c1ccc(C=O)cc1
inactive: all assays above

ON(Cc1ccccc1)Cc1ccccc1
not listed: [7]
inactive: all other assays above

CN(C)c1ccc(N=Nc2ccccc2C(=O)O)cc1
active: [2] 58.1 µM | [5] 17.9 µM | [7] 56.5 µM | [8] 43.9 µM
inactive: all other assays above

Cc1ccc(N)c([N+](=O)[O-])c1
inactive: all assays above

[Cl][In]([Cl])[Cl]
not listed: [7]
inactive: all other assays above

c1cc(C(c2ccc(OCC3CO3)cc2)C(c2ccc(OCC3CO3)cc2)c2ccc(OCC3CO3)cc2)ccc1OCC1CO1 (stereo not drawn)
active: [2] 63.3 µM | [7] 56.5 µM | [8] 50.2 µM
inactive: all other assays above

Nc1ccc2cc3ccccc3cc2c1
inactive: all assays above

NC(CO)(CO)CO
inactive: all assays above

C=C(C)[C@@H]1CCC2=CCC[C@@H](C)[C@]2(C)C1
active: [8] 155 µM
inactive: all other assays above

O=c1cc(-c2ccccc2)oc2ccccc12
active: [2] 127 µM | [7] 178 µM | [8] 124 µM | [9] 99.5 µM
inactive: all other assays above

CC1(C)[C@H]2CC[C@]1(C)C(=O)C2
inactive: all assays above

FC(F)(F)C(=NOCC1OCCO1)c1ccc(Cl)cc1
active: [8] 100 µM
inactive: all other assays above

CCCCCCOc1cc(C)c(O)c(C)c1C
active: [8] 18.2 µM | [9] 11.1 µM
not listed: [5] | [6]
inactive: all other assays above

CCCCCCCCCCCSCC(=O)O
active: [2] 74.1 µM | [6] 100 µM | [7] 159 µM | [8] 106 µM
not listed: [5]
inactive: all other assays above

CC(C)c1ccc(C#N)cc1
not listed: [4]
inactive: all other assays above
